The full data set covers some 8,800 targets. This sample favours those with a hit. About 0.5% of all pairs of compound and target were hits. A number with no mark means an inactive call.
Assays:
Experiment in all cases: log2 fold change, soluble protein after heating vs DMSO (PISA); higher = thermal stabilisation; K562 lysate, 10 uM; active = over 0.2 and 3.5 SD of the protein, either way, in both replicates (recomputed)
[1] = compound: NCC(=O)Nc1ccc(-n2nc(C(F)(F)F)cc2-c2ccc3c(ccc4ccccc43)c2)cc1
Summary of the method: (§1)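 Log-two fold change in thermal stability relative to solvent controls is reported from duplicates. For each sample, crude K562 extract from dounce-homogenised pellets in PBS pH 7.4 with 1 mM MgCl2, at 1 mg/mL protein, was treated with 10 μM compound for 30 min. Aliquots heated for 3 min across 48°C-58°C were pooled, brought to 0.5% NP-40 at 4°C and cleared at 21,000xg for 90 min. The supernatant was quantified by TMTpro 16plex LC-MS/MS with channel sums equalised.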

vorinostat = compound: O=C(CCCCCCC(=O)Nc1ccccc1)NO [vorinostat]
Summary of the method: as §1

silmitasertib = compound: O=C(O)c1ccc2c(c1)nc(Nc1cccc(Cl)c1)c1ccncc12 [silmitasertib]
Summary of the method: as §1

[2] = compound: O=C1NC(=O)C(c2cnc3ccccn23)=C1c1cn2c3c(cc(F)cc13)CN(C(=O)N1CCCCC1)CC2
Summary of the method: as §1

entospletinib = compound: c1cn2cc(-c3ccc4cn[nH]c4c3)nc(Nc3ccc(N4CCOCC4)cc3)c2n1 [entospletinib]
Summary of the method: as §1

UniProt Q9H3S7, sequence (Q9H3S7 whole entry, looked up): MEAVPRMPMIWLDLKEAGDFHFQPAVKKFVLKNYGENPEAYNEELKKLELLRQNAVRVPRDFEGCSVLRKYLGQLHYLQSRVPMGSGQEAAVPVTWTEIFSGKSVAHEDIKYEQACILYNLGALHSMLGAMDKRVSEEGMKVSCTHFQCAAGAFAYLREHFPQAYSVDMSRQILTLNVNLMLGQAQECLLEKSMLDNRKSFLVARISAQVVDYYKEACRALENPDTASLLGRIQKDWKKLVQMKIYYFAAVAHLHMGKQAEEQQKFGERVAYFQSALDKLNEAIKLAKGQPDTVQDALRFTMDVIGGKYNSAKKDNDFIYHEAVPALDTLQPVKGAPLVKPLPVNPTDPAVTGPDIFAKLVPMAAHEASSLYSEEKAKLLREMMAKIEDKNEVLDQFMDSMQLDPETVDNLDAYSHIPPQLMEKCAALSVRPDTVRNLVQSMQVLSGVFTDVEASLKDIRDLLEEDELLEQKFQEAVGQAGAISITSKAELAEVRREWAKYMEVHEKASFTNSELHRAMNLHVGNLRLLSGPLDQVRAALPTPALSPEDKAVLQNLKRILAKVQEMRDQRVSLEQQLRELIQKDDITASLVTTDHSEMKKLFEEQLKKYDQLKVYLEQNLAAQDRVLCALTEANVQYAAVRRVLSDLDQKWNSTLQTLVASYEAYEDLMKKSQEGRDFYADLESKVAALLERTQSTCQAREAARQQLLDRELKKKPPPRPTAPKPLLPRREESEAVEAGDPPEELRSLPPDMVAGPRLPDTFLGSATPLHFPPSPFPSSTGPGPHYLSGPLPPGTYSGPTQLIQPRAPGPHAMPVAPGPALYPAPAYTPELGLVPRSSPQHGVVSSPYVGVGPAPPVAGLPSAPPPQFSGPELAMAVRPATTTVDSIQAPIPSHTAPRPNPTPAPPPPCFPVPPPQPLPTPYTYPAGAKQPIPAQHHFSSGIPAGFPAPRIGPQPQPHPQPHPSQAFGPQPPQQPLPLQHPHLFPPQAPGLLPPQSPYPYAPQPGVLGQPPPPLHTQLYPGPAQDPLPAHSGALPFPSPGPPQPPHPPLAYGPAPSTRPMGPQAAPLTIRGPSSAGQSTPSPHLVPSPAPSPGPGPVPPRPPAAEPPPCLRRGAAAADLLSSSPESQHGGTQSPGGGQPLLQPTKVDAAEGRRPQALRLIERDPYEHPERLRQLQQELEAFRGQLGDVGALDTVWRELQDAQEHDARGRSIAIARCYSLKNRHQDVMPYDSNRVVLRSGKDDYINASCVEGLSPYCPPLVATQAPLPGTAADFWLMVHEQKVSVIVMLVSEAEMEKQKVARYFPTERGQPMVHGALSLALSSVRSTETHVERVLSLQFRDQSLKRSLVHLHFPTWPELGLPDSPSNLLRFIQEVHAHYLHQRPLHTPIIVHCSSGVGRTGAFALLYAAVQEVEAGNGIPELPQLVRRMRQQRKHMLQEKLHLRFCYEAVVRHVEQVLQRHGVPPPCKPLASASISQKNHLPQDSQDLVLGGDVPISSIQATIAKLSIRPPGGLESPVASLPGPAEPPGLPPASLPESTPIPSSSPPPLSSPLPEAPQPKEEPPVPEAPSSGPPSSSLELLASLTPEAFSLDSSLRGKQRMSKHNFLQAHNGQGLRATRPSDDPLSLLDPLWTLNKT
UniProt P67775, sequence (P67775 whole entry, looked up): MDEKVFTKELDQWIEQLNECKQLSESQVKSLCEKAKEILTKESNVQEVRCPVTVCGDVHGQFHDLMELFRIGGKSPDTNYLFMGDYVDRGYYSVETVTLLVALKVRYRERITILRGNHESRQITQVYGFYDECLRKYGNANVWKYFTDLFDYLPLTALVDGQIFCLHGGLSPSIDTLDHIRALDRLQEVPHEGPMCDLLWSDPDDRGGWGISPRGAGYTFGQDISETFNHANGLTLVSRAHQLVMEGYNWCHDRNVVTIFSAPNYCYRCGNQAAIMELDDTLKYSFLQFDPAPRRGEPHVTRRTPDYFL
UniProt Q8NA72, sequence (Q8NA72 whole entry, looked up): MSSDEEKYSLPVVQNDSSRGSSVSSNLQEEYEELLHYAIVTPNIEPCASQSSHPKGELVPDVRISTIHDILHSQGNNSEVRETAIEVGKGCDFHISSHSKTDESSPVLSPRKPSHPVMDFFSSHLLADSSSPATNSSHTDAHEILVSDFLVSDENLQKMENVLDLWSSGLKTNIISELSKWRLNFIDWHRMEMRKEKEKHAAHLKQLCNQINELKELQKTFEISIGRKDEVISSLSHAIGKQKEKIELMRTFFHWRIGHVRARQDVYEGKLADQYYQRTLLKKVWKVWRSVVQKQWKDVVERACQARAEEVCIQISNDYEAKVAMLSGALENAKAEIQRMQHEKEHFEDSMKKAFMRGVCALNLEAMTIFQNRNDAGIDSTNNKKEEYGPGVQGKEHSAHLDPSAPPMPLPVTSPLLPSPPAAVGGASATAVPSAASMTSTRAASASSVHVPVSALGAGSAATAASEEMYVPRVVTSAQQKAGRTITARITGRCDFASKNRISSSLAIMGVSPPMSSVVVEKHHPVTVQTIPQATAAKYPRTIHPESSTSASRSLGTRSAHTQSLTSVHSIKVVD
UniProt Q9Y570, sequence (Q9Y570 whole entry, looked up): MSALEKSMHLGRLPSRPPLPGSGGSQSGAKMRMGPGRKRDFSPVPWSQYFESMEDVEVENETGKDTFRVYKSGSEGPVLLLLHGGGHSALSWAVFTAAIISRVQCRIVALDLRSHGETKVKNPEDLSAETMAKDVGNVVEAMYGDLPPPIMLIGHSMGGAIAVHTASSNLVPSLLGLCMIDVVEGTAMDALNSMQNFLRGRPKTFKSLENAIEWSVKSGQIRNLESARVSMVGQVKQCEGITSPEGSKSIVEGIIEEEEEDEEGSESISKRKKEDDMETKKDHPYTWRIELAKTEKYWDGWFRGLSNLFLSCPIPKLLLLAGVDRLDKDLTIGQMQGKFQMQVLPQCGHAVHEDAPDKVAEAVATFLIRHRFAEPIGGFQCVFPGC
UniProt O00541, sequence (O00541 whole entry, looked up): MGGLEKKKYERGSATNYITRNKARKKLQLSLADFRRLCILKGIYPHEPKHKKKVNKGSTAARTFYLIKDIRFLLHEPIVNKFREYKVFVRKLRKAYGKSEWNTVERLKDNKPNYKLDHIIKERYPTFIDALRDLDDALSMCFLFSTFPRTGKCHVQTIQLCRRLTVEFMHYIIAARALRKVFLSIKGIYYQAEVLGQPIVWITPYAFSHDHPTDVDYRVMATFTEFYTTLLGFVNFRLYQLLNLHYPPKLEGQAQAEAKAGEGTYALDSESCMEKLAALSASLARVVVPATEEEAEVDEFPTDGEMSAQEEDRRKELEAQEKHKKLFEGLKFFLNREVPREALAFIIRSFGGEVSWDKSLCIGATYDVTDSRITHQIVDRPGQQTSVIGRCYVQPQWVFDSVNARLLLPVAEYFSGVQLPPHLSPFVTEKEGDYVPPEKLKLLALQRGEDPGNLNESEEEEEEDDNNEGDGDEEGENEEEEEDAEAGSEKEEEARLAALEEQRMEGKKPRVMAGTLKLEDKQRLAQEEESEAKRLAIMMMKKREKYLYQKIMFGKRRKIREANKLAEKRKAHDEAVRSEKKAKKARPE
UniProt Q8TBX8, sequence (Q8TBX8 whole entry, looked up): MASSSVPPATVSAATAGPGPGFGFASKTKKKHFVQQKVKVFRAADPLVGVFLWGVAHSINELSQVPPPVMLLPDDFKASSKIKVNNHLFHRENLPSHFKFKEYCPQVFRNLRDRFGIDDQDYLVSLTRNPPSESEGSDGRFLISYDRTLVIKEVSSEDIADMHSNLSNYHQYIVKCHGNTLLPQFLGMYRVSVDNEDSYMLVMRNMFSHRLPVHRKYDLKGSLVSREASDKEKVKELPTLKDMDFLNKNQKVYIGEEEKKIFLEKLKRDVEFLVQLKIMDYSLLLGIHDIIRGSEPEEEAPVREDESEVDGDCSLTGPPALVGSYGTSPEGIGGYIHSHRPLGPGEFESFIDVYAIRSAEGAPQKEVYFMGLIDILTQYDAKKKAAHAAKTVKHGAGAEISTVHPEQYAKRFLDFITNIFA
UniProt Q93096, sequence (Q93096 whole entry, looked up): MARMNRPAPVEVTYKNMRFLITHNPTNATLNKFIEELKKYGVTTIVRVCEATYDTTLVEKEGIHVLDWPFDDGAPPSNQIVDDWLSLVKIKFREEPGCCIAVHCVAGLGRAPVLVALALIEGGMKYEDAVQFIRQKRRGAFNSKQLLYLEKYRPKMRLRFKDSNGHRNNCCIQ
UniProt Q9UNP9, sequence (Q9UNP9 whole entry, looked up): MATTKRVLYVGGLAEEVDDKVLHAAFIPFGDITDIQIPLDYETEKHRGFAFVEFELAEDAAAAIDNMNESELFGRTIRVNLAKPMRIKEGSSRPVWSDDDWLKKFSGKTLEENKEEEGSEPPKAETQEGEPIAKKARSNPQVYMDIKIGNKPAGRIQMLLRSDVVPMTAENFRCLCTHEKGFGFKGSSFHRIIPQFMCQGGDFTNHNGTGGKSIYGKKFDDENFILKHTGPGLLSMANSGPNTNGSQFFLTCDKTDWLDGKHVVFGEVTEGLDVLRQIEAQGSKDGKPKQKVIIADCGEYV
UniProt Q15366, sequence (Q15366 whole entry, looked up): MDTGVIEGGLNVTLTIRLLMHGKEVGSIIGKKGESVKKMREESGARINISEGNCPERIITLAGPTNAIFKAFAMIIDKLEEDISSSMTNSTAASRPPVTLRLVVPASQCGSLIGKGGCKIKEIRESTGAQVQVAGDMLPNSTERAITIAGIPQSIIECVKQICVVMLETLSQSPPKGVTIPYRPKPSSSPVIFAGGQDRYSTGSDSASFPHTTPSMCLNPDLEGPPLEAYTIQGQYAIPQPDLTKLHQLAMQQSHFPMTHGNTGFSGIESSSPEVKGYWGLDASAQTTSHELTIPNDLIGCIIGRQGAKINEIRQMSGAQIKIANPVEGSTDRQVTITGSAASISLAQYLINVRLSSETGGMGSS
UniProt Q9Y244, sequence (Q9Y244 whole entry, looked up): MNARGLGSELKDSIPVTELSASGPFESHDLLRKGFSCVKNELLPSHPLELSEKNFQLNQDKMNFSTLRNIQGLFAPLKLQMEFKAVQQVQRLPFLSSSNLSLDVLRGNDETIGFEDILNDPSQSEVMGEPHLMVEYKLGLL

Row | Target | log2 fold change [1] | log2 fold change (vorinostat) | log2 fold change (silmitasertib) | log2 fold change [2] | log2 fold change (entospletinib)
1 | PCBP2 isoform 3 (UniProt Q15366) | -0.071 | -0.252 (active) | 0.042 | -0.035 | 0.01
2 | PTPN1 (UniProt P18031) | -0.005 | -0.29 (active) | 0.04 | 0.012 | 0.048
3 | PITRM1 isoform 2 (UniProt Q5JRX3) | 0.003 | 0.111 | 0.006 | -0.011 | 0.002
4 | PTPN23 (UniProt Q9H3S7) | -0.011 | -0.266 (active) | -0.007 | 0 | 0.009
5 | PWP2 (UniProt Q15269) | 0.007 | -0.547 (active) | 0.029 | -0.014 | 0.019
6 | PCYT1B (UniProt Q9Y5K3) | -0.03 | 0.064 | -0.062 | -0.027 | 0.002
7 | PICALM (UniProt H0YEH1) | -0.048 | 0.037 | -0.045 | -0.075 | -0.237
8 | PES1 (UniProt O00541) | 0.03 | -0.193 | 0.037 | 0.014 | -0.015
9 | PGGT1B (UniProt P53609) | -0.038 | 0.08 | 0.109 | -0.029 | -0.054
10 | POC5 (UniProt Q8NA72) | -0.128 | -0.36 (active) | -0.021 | 0.02 | -0.184
11 | PPIE (UniProt Q9UNP9) | 0.024 | 0.096 | 0.035 | -0.045 | -0.036
12 | PPME1 isoform 4 (UniProt Q9Y570) | -0.02 | -0.03 | 0.013 | 0.005 | 0.031
13 | PDCD6IP (UniProt Q8WUM4) | 0.065 | -0.332 (active) | -0.005 | 0.009 | -0.009
14 | PDXDC1 (UniProt Q6P996) | -0.041 | -0.233 (active) | 0.038 | 0.018 | -0.019
15 | PLEKHA5 isoform 6 (UniProt Q9HAU0) | -0.029 | -0.305 (active) | -0.003 | -0.016 | 0.022
16 | PTP4A1 (UniProt Q93096) | 0.019 | -0.292 (active) | -0.003 | 0.014 | -0.009
17 | PIP4K2B (UniProt P78356) | 0.005 | 0.074 | 0.221 | 0.073 | -0.013

Row | Target | log2 fold change [1] | log2 fold change (vorinostat) | log2 fold change (silmitasertib) | log2 fold change [2] | log2 fold change (entospletinib)
18 | PRKAR2A (UniProt P13861) | 0.005 | -0.037 | -0.008 | -0.06 | -0.035
19 | PFKFB3 isoform 4 (UniProt Q16875) | 0.025 | -0.34 (active) | 0.108 | 0.017 | -0.006
20 | PMS2 (UniProt P54278) | 0.064 | -0.384 (active) | 0.026 | 0.027 | 0.001
21 | POMP (UniProt Q9Y244) | -0.016 | -0.028 | 0.05 | 0.014 | -0.12
22 | PHLDB1 (UniProt Q86UU1) | 0.022 | -0.357 (active) | 0.012 | 0.128 | 0.008
23 | PPP2CA (UniProt P67775) | -0.079 | 0.076 | -0.021 | -0.004 | 0
24 | PPCDC (UniProt Q96CD2) | 0.001 | -0.002 | 0.071 | -0.015 | 0.002
25 | PIP4K2C (UniProt Q8TBX8) | 0.021 | -0.07 | 0.425 (active) | 0.063 | 0.004
26 | POLR2G (UniProt P62487) | 0.001 | 0.116 | -0.043 | -0.03 | 0.014
27 | PRKCSH isoform 2 (UniProt P14314) | -0.046 | 0.126 | -0.057 | -0.019 | 0.037
28 | PUM1 isoform 3 (UniProt Q14671) | 0.027 | -0.192 | 0 | -0.004 | -0.009
29 | PPP2R5B (UniProt Q15173) | 0.077 | -0.075 | -0.007 | -0.065 | 0.028
30 | PHKG2 (UniProt P15735) | -0.029 | 0.013 | 0.008 | -0.022 | 0.026
31 | PHKB isoform 3 (UniProt Q93100) | -0.023 | -0.288 (active) | 0.07 | 0.016 | 0.023
32 | PELO (UniProt Q9BRX2) | 0.021 | -0.495 (active) | 0.058 | 0.02 | 0.006
33 | PLK1 (UniProt P53350) | 0.027 | -0.638 (active) | 0.005 | 0.022 | 0.072

From the supplement of paper PMC10849652
